Shown is part of a subset that was picked to be rich in hits.
miR-122 inh: raises miR-122 sensor activity in Huh7 cells | Huh7 psiCHECK-miR122 Renilla luciferase sensor, 48 h | activation, % at 12.5 µM | 340,000 compounds, 0.14% hits | AID 623901;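 active = mean activation of 30% or more, with every replicate also reaching 30%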;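 note: 0% = median of neutral control wells and 100% = median of positive control wells; higher luciferase signal means stronger suppression of miR-122 activity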
Active calls of the source: *.

SMILES	miR-122 inh
O=C(C1CCOCC1)N1[C@H](CO)[C@H]2c3ccccc3NC[C@H]21	42*
O=C(c1cccc(F)c1)N1C[C@H]2[C@@H](c3ccccc31)[C@@H](CO)N2C(=O)c1ccc(F)cc1	-192
CC(=O)Nc1ccc2c(c1)C(=O)N(C)[C@H]1CC[C@H](CC(=O)NC3CCCCC3)O[C@@H]1CO2	63*
CNC[C@@H]1Oc2cc(C#C[C@@H](C)O)ccc2S(=O)(=O)N([C@H](C)CO)C[C@H]1C	5
CC(C)NC(=O)Nc1ccc2c(c1)CC(=O)N([C@H](C)CO)C[C@H](C)[C@H](CN(C)Cc1ccc(C(=O)Nc3ccccc3N)cc1)O2	-114
COc1ccccc1-[n+]1c(C)cc(/C=C2\Sc3ccccc3N2C)cc1C	69*
COc1ccc(S(=O)(=O)N(C)C[C@@H]2Oc3ncc(/C=C/c4ccccc4)cc3C(=O)N([C@@H](C)CO)C[C@@H]2C)cc1	42*
COCC#Cc1cnc2c(c1)C(=O)N([C@H](C)CO)C[C@H](C)[C@@H](CN(C)S(=O)(=O)c1cccc(OC)c1)O2	-6
O=C(Nc1ccccc1F)N1C[C@H]2[C@@H](c3ccccc31)[C@@H](CO)N2C(=O)c1ccc(F)cc1	-240
CCCC(=O)Nc1ccc2c(c1)C(=O)N(C)[C@@H]1CC[C@H](CC(=O)NCCN3CCCCC3)O[C@H]1CO2	50*
COc1cccc(-c2cnc3c(c2)C(=O)N([C@@H](C)CO)C[C@H](C)[C@H](CN(C)Cc2ccccc2)O3)c1	-11
C[C@@H]1CN([C@@H](C)CO)S(=O)(=O)c2ccc(C#Cc3cccnc3)cc2O[C@@H]1CN(C)CC1CCOCC1	-24
COCC(=O)Nc1ccc2c(c1)C(=O)N(C)[C@@H]1CC[C@H](CC(=O)NCc3ccccc3F)O[C@H]1CO2	50*
COc1cccc(-c2nn(-c3ccccc3)cc2CO)c1	34*
CCCN(C)C[C@@H]1Oc2ncc(-c3cccc(C(F)(F)F)c3)cc2C(=O)N([C@H](C)CO)C[C@@H]1C	10
CCCNC(=O)N(C)C[C@@H]1Oc2ncc(C#CCC3CCCC3)cc2C(=O)N([C@H](C)CO)C[C@H]1C	1
C[C@H]1CN([C@@H](C)CO)C(=O)c2cc(C#CCc3ccccc3)cnc2O[C@H]1CN(C)Cc1ccccn1	-4
C[C@H]1CN([C@@H](C)CO)S(=O)(=O)c2ccc(-c3ccccc3)cc2O[C@H]1CN(C)Cc1cncnc1	1
C[C@@H]1CN([C@H](C)CO)C(=O)c2cc(-c3cncnc3)cnc2O[C@@H]1CN(C)Cc1cncnc1	-10
C[C@H](CO)N1C[C@H](C)[C@@H](CN(C)Cc2ccc(C(F)(F)F)cc2)Oc2c(NC(=O)C3CCCCC3)cccc2C1=O	-122
CCCN(C)C[C@H]1Oc2cc(C#CCN(C)C)ccc2S(=O)(=O)N([C@H](C)CO)C[C@H]1C	-7
CCCN(C)C[C@H]1Oc2cc(-c3ccc(OC)cc3)ccc2S(=O)(=O)N([C@H](C)CO)C[C@H]1C	-77
CCN(CC)c1ccc(/C=N/NC(=O)c2ccoc2C)c(O)c1	50*
C[C@H]1CN([C@@H](C)CO)S(=O)(=O)c2ccc(-c3ccccc3)cc2O[C@@H]1CN(C)C(=O)CC1CC1	-33
COc1ccccc1C#Cc1ccc2c(c1)O[C@@H](CN(C)Cc1cncnc1)[C@H](C)CN([C@H](C)CO)S2(=O)=O	-37
SMILES	miR-122 inh
C[C@H](CO)N1C[C@H](C)[C@@H](CN(C)Cc2ccc(C(=O)O)cc2)Oc2ncc(-c3ccc(F)cc3)cc2C1=O	4
CCC(=O)N1[C@H](CO)[C@H](c2ccccc2)[C@@H]1CN(CC)C(=O)c1cccc(F)c1	-250
C[C@H]1CN([C@@H](C)CO)S(=O)(=O)c2ccc(-c3cccc(C(=O)N(C)C)c3)cc2O[C@@H]1CN(C)C(=O)Nc1ccccc1	-16
C[C@@H]1CN([C@H](C)CO)S(=O)(=O)c2ccc(C3=CCCC3)cc2O[C@@H]1CN(C)C(=O)C1CCOCC1	34*
C[C@@H]1CN([C@H](C)CO)C(=O)c2cc(C#Cc3cccc(F)c3)cnc2O[C@@H]1CN(C)CC1CCOCC1	0
CCCNC(=O)N(C)C[C@@H]1Oc2cc(C#Cc3cccc(F)c3)ccc2S(=O)(=O)N([C@H](C)CO)C[C@@H]1C	-5
CC(=O)N1[C@H](CNC(=O)CN(C)C)[C@@H](c2ccc(C3=CCCCC3)cc2)[C@@H]1CO	-292
Cc1cc(C)nc(NS(=O)(=O)c2ccc(NC(=S)NC(=O)C3CCCC3)cc2)n1	62*
C[C@H](CO)N1C[C@H](C)[C@@H](CN(C)C(=O)CC2CC2)Oc2ncc(C#CCC3CCCC3)cc2C1=O	1
C[C@H](CO)N1C[C@H](C)[C@H](CN(C)C(=O)C2CCOCC2)Oc2ncc(/C=C/c3ccccc3)cc2C1=O	3
C[C@@H]1CN([C@@H](C)CO)C(=O)c2cc(/C=C/c3ccccc3)cnc2O[C@H]1CN(C)Cc1ccccc1F	-19
C[C@@H]1CN([C@@H](C)CO)S(=O)(=O)c2ccc(/C=C/c3ccccc3)cc2O[C@@H]1CN(C)C(=O)Nc1cccc(F)c1	-35
COCC(=O)N(C)C[C@H]1Oc2cc(C#Cc3cccnc3)ccc2S(=O)(=O)N([C@@H](C)CO)C[C@@H]1C	55*
COc1ccccc1C#Cc1ccc2c(c1)O[C@H](CN(C)Cc1cncnc1)[C@@H](C)CN([C@H](C)CO)S2(=O)=O	-22
CCC(=O)N(C)C[C@H]1Oc2cc(C#Cc3cccnc3)ccc2S(=O)(=O)N([C@@H](C)CO)C[C@@H]1C	-22
O=C(Nc1ccc(N2CCOCC2)c(S(=O)(=O)Nc2cc(Cl)ccc2Cl)c1)c1cccnc1	-325
C[C@H](CO)N1C[C@H](C)[C@H](CN(C)Cc2ccc(C(=O)Nc3ccccc3N)cc2)Oc2ccc(NS(=O)(=O)c3ccccc3)cc2CC1=O	-145
C[C@H](CO)N1C[C@H](C)[C@H](CN(C)C(=O)C2CCCCC2)Oc2ncc(C#CC3(O)CCCC3)cc2C1=O	1
COc1ccc(C#Cc2cnc3c(c2)C(=O)N([C@H](C)CO)C[C@@H](C)[C@H](CN(C)CC2CCCC2)O3)cc1	-14
O=C(COC(=O)Cc1ccc(S(=O)(=O)N2CCOCC2)s1)Nc1ccc2c(c1)OCO2	31*
C[C@H]1CN([C@@H](C)CO)C(=O)c2cc(C#CC3(O)CCCC3)cnc2O[C@H]1CN(C)C(=O)C1CCCCC1	-1
CCC(=O)N(C)C[C@H]1Oc2cc(C#C[C@H](C)O)ccc2S(=O)(=O)N([C@H](C)CO)C[C@@H]1C	1
C[C@H]1CN([C@@H](C)CO)C(=O)c2cc(C#Cc3ccccc3F)cnc2O[C@@H]1CN(C)C(=O)C1CCOCC1	-2
CCC(=O)N(C)C[C@H]1Oc2cc(-c3cccc(C#N)c3)ccc2S(=O)(=O)N([C@H](C)CO)C[C@H]1C	9
CCCC(=O)Nc1ccc2c(c1)OC[C@@H](C)N(C)C[C@H](C)[C@@H](OC)CN(C)C2=O	-3
SMILES	miR-122 inh
CNC[C@H]1Oc2cc(C#CC3CCCCC3)ccc2S(=O)(=O)N([C@H](C)CO)C[C@@H]1C	42*
C[C@H](CO)N1C[C@H](C)[C@@H](CN(C)CC2CCOCC2)Oc2ncc(C#CCC3CCCC3)cc2C1=O	0
CCS(=O)(=O)Nc1ccc2c(c1)C(=O)N(C)C[C@@H](OC)[C@@H](C)CN[C@H](C)CO2	-1
COCC#Cc1ccc2c(c1)O[C@H](CN(C)C(C)=O)[C@@H](C)CN([C@H](C)CO)S2(=O)=O	-3
C[C@@H]1CN([C@@H](C)CO)S(=O)(=O)c2ccc(-c3ccc(C(=O)N(C)C)cc3)cc2O[C@H]1CN(C)C(=O)C1CCOCC1	-11
COC(=O)C[C@H]1CC[C@@H]2[C@@H](COc3ccc(NC(=O)c4cscn4)cc3C(=O)N2C)O1	45*
C[C@@H]1CN([C@H](C)CO)C(=O)c2cc(-c3ccc(F)cc3)cnc2O[C@@H]1CN(C)CC1CCOCC1	5
CC(C)CC#Cc1cnc2c(c1)C(=O)N([C@@H](C)CO)C[C@@H](C)[C@@H](CN(C)C(=O)Cc1ccccc1)O2	9
